Source: PubChem BioAssay
Several values for one entry are separate records, joined by “and”; a condition that tells them apart may be missing. Equal values may be shown once. Activity calls are given as the source filed them.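 The calls were made as follows: active = thallium flux through the channel raised or lowered by more than 3 SD from vehicle-only wells, actives on both sides; inactive = the rest.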

What was measured:
Assay in all cases: modulators of BK channel variants, profiling panel, selectivity assay, cell-based, U2OS BacMam, thallium flux, beta subunits (AID 1259406);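 also: initial slope of Thallos dye fluorescence rise after thallium is added; log ratio against the mean of 0.3% DMSO vehicle wells on the same plate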
F380Y/beta2Delta = conditions: at 30 µM
F380Y/beta4 = conditions: at 30 µM
[1] = biological target: Calcium-activated potassium channel subunit alpha-1 (Homo sapiens) + Leucine-rich repeat-containing protein 26 (Homo sapiens) (UniProt Q12791+Q2I0M4); conditions: F380Y/Slo1WT/gamma1, at 30 µM
Calcium-activated potassium channel subunit alpha-1 (Homo sapiens) + Leucine-rich repeat-containing protein 26 (Homo sapiens), sequence (Q2I0M4 whole entry, looked up, one chain of several): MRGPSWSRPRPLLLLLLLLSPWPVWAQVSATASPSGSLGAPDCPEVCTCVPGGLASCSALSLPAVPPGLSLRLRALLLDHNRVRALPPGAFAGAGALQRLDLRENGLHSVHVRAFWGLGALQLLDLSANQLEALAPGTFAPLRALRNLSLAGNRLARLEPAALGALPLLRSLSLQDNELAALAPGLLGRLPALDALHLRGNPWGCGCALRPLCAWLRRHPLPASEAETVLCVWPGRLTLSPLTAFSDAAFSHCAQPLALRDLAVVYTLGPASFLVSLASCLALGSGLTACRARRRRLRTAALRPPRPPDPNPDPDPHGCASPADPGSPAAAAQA

R275C = conditions: at 30 µM
R275C/beta1 = conditions: at 30 µM
R275C/beta2Delta = conditions: at 30 µM
R275C/beta4 = conditions: at 30 µM
R275C/Slo1WT/beta2 = conditions: at 30 µM

Measured: log fold change Tl+ flux

CCN1CCN(c2cc3c(cc2F)c(=O)c(C(=O)O)cn3C2CC2)CC1
active: R275C/Slo1WT/beta2 0.165
inactive: F380Y/beta2Delta -0.0171 | F380Y/beta4 0.015 | [1] 0.00572 | R275C -0.0438 | R275C/beta1 0.0122 | R275C/beta2Delta 0.0322 | R275C/beta4 0.0288

CCN1CCC[C@H]1CNC(=O)c1cc(S(N)(=O)=O)ccc1OC
inactive: F380Y/beta2Delta -0.0214 | F380Y/beta4 -0.00754 | [1] 0.0207 | R275C -0.000435 | R275C/beta1 -0.0215 | R275C/beta2Delta -0.02 | R275C/beta4 0.0473 | R275C/Slo1WT/beta2 -0.0273

NCC1CCC(C(=O)Oc2ccc(CCC(=O)O)cc2)CC1 (stereo unspecified)
inactive: F380Y/beta2Delta -0.0278 | F380Y/beta4 -0.00261 | [1] 0.0182 | R275C -0.0458 | R275C/beta1 0.036 | R275C/beta2Delta 0.00228 | R275C/beta4 -0.0367 | R275C/Slo1WT/beta2 -0.00395

COc1cc(C(=O)NC2CCCNC2)cc(OC)c1OC (stereo unspecified)
inactive: F380Y/beta2Delta -0.0479 | F380Y/beta4 -0.0783 | [1] 0.00703 | R275C -0.0701 | R275C/beta1 -0.0128 | R275C/beta2Delta 0.000824 | R275C/beta4 0.00216 | R275C/Slo1WT/beta2 -0.0186

Nc1nc(F)nc2c1ncn2[C@@H]1O[C@H](CO)[C@@H](O)[C@@H]1O
inactive: F380Y/beta2Delta 0.0109 | F380Y/beta4 -0.0895 | [1] -0.000905 | R275C -0.0205 | R275C/beta1 -0.0181 | R275C/beta2Delta -0.00769 | R275C/beta4 -0.0294 | R275C/Slo1WT/beta2 -0.0303

CCN(CC)CC1CCCCN1CC(=O)N1c2ccccc2C(=O)Nc2cccnc21 (stereo unspecified)
inactive: F380Y/beta2Delta 0.0497 | F380Y/beta4 -0.01 | [1] 0.0283 | R275C -0.0778 | R275C/beta1 0.0108 | R275C/beta2Delta 0.0199 | R275C/beta4 0.0303 | R275C/Slo1WT/beta2 0.0393

COc1cc(C)c(Cc2cnc(N)nc2N)cc1OC
inactive: F380Y/beta2Delta 0.0137 | F380Y/beta4 0.0281 | [1] 0.0784 | R275C -0.0521 | R275C/beta1 0.0546 | R275C/beta2Delta 0.0143 | R275C/beta4 0.00157 | R275C/Slo1WT/beta2 0.0258

O=C1Nc2ccc(Cl)cc2[C@@](C#CC2CC2)(C(F)(F)F)O1
inactive: F380Y/beta2Delta 0.0472 | F380Y/beta4 0.0723 | [1] 0.0446 | R275C/Slo1WT/beta2 -0.0224
active: R275C -0.166 | R275C/beta1 0.275 | R275C/beta2Delta 0.119 | R275C/beta4 0.11

Cc1cccc(C)c1NC(=O)C(C)N (stereo unspecified)
active: R275C/Slo1WT/beta2 0.0922
inactive: F380Y/beta2Delta 0.0308 | F380Y/beta4 0.00908 | [1] -0.00222 | R275C 0.0212 | R275C/beta1 -0.0204 | R275C/beta2Delta -0.0462 | R275C/beta4 -0.0241

CC(C)c1nc(CN(C)C(=O)N[C@H](C(=O)N[C@@H](Cc2ccccc2)C[C@H](O)[C@H](Cc2ccccc2)NC(=O)OCc2cncs2)C(C)C)cs1
active: F380Y/beta2Delta -0.548 | F380Y/beta4 -0.505 | [1] -0.199 | R275C -0.232 | R275C/beta2Delta -0.208
inactive: R275C/beta1 0.0641 | R275C/beta4 -0.0726 | R275C/Slo1WT/beta2 0.0476

O=c1[nH]cnc2c1ncn2[C@H]1CC[C@@H](CO)O1
inactive: F380Y/beta2Delta 0.0117 | F380Y/beta4 -0.00261 | [1] 0.0216 | R275C -0.0353 | R275C/beta1 -0.00622 | R275C/beta2Delta -0.00829 | R275C/beta4 0.000837 | R275C/Slo1WT/beta2 0.00413

CN1CCC(=C2c3ccccc3CC(=O)c3sccc32)CC1
inactive: F380Y/beta2Delta 0.00285 | F380Y/beta4 0.0281 | [1] 0.0191 | R275C -0.082 | R275C/beta1 0.0422 | R275C/beta2Delta 0.0873 | R275C/beta4 0.0237 | R275C/Slo1WT/beta2 0.0313

C[C@@H]1C[C@H]2[C@@H]3CCC4=CC(=O)C=C[C@]4(C)[C@@]3(F)[C@@H](O)C[C@]2(C)[C@H]1C(=O)CO
inactive: F380Y/beta2Delta 0.0651 | F380Y/beta4 0.0601 | [1] 0.0369 | R275C -0.061 | R275C/beta2Delta 0.0622 | R275C/beta4 0.0336 | R275C/Slo1WT/beta2 0.0113
active: R275C/beta1 0.178

Cc1nc2n(c(=O)c1CCN1CCC(c3noc4cc(F)ccc34)CC1)CCCC2
inactive: F380Y/beta2Delta -0.0407 | F380Y/beta4 -0.0446 | [1] -0.0848 | R275C/beta1 -0.00526 | R275C/beta2Delta -0.0361 | R275C/beta4 -0.0132 | R275C/Slo1WT/beta2 0.0103
active: R275C -0.134

CCC(=O)O[C@]1(C(=O)SCF)[C@H](C)C[C@H]2[C@@H]3C[C@H](F)C4=CC(=O)C=C[C@]4(C)[C@@]3(F)[C@@H](O)C[C@@]21C
inactive: F380Y/beta2Delta 0.0505 | F380Y/beta4 0.0435 | [1] 0.0105 | R275C -0.00436 | R275C/beta1 -0.000971 | R275C/beta2Delta 0.027 | R275C/beta4 0.00493 | R275C/Slo1WT/beta2 0.0478

OCc1cccnc1
inactive: F380Y/beta2Delta 0.033 | F380Y/beta4 0.017 | [1] -0.0204 | R275C -0.0301 | R275C/beta1 -0.00726 | R275C/beta2Delta -0.015 | R275C/beta4 -0.00528 | R275C/Slo1WT/beta2 0.0162

CN1CCN(C2=Nc3cc(F)ccc3Cc3ccccc32)CC1
inactive: F380Y/beta2Delta 0.0383 | F380Y/beta4 0.075 | [1] -0.0172 | R275C -0.0264 | R275C/beta1 0.0276 | R275C/beta2Delta 0.0198 | R275C/beta4 0.0369 | R275C/Slo1WT/beta2 0.0225

Cc1cccc(C)c1OCC(C)N (stereo unspecified)
inactive: F380Y/beta2Delta 0.00522 | F380Y/beta4 0.033 | [1] 0.0106 | R275C 0.0441 | R275C/beta1 0.0258 | R275C/beta2Delta 0.00537 | R275C/beta4 0.0107 | R275C/Slo1WT/beta2 0.0729

Cc1ccsc1C(=CCCN1CCC[C@@H](C(=O)O)C1)c1sccc1C
active: R275C/beta1 0.0901
inactive: F380Y/beta2Delta 0.0383 | F380Y/beta4 0.0453 | [1] 0.0044 | R275C -0.056 | R275C/beta2Delta 0.0627 | R275C/beta4 0.0287 | R275C/Slo1WT/beta2 0.0117

CCOc1cc(N)c(Cl)cc1C(=O)NCC1CN(Cc2ccc(F)cc2)CCO1 (stereo unspecified)
inactive: F380Y/beta2Delta 0.0207 | F380Y/beta4 -0.0442 | [1] 0.0207 | R275C -0.0128 | R275C/beta1 0.0447 | R275C/beta4 0.0132 | R275C/Slo1WT/beta2 0.00286
active: R275C/beta2Delta 0.108

CC(C)NCC(O)COc1ccc(COCCOC(C)C)cc1 (stereo unspecified)
inactive: F380Y/beta2Delta 0.00366 | F380Y/beta4 0.0255 | [1] 0.0397 | R275C -0.0696 | R275C/beta1 -0.003 | R275C/beta2Delta -0.0507 | R275C/beta4 0.0137 | R275C/Slo1WT/beta2 0.0109

Cc1nc2ccc(CN(C)c3ccc(C(=O)N[C@@H](CCC(=O)O)C(=O)O)s3)cc2c(=O)[nH]1
inactive: F380Y/beta2Delta -0.00369 | F380Y/beta4 0.0379 | [1] -0.00311 | R275C -0.0146 | R275C/beta1 0.00396 | R275C/beta2Delta -0.00877 | R275C/beta4 -0.00369 | R275C/Slo1WT/beta2 -0.0401

CCN1CCCC1CNC(=O)c1cc(S(=O)(=O)CC)c(N)cc1OC (stereo unspecified)
inactive: F380Y/beta2Delta 0.0211 | F380Y/beta4 0.00308 | [1] -0.0597 | R275C -0.0334 | R275C/beta1 0.00406 | R275C/beta2Delta -0.0411 | R275C/beta4 -0.0037 | R275C/Slo1WT/beta2 0.0112

Cc1cn([C@H]2C=C[C@@H](CO)O2)c(=O)[nH]c1=O
inactive: F380Y/beta2Delta 0.00122 and 0.00603 | F380Y/beta4 -0.027 and 0.00706 | [1] 0.0426 and -0.00611 | R275C -0.1 and -0.00698 | R275C/beta1 -0.02 and 0.0272 | R275C/beta2Delta -0.0201 and 0.00371 | R275C/beta4 0.0202 and -0.00131 | R275C/Slo1WT/beta2 0.0395 and 0.0392

COC(=O)CCc1ccc(OCC(O)CNC(C)C)cc1 (stereo unspecified)
inactive: F380Y/beta2Delta 0.0184 | F380Y/beta4 -0.0155 | [1] -0.00535 | R275C -0.0168 | R275C/beta1 0.0198 | R275C/beta2Delta 0.0115 | R275C/beta4 0.0115 | R275C/Slo1WT/beta2 0.0231

CCOc1cc(CC(=O)N[C@@H](CC(C)C)c2ccccc2N2CCCCC2)ccc1C(=O)O
active: F380Y/beta2Delta 0.217 | F380Y/beta4 0.297 | R275C/beta1 0.495 | R275C/beta2Delta 0.262 | R275C/beta4 0.161
inactive: [1] 0.0882 | R275C -0.00436 | R275C/Slo1WT/beta2 0.0386

Nc1[nH]c(=O)ncc1F
inactive: F380Y/beta2Delta 0.0238 | F380Y/beta4 0.00948 | [1] 0.00877 | R275C 0.0013 | R275C/beta1 -0.0522 | R275C/beta2Delta 0.00516 | R275C/beta4 -0.00411 | R275C/Slo1WT/beta2 -0.0674
